High-throughput results: PubChem BioAssay, several laboratories
Shown are actives, neighbours in structure and some others; about 9.3% of the full set was active somewhere.
Htt clearance: mutant huntingtin protein clearance. HeLa Exon1htt(103Q)mCFP, aggregate imaging; zero = plate's median compound well. hit rate 0.42% among 47,000. AID 853. inhibition, % at 1.5 µM;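 active = inhibition of aggregate fluorescence above about 70%, also judged a hit by eye on the cell image, limit read from the data, passing the limit was not always enough; inconclusive = no rule stated for this call; inactive = not judged a hit on image review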;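 also: cells exposed to compound for three days before fixation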
M1 antag: blocks the rat M1 muscarinic receptor response to acetylcholine; hit rate 3.4% among 64,000; P08482; CHO-M1 cells, Fluo-4 calcium, ACh EC80 antagonist mode; stronger effect = lower value; B-score at 10 µM;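 active = calcium fluorescence response, raw or row-and-column corrected B-score, differing from the plate sample mean either way at a set confidence level, mostly lower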
Target sequence (P08482 whole entry, looked up): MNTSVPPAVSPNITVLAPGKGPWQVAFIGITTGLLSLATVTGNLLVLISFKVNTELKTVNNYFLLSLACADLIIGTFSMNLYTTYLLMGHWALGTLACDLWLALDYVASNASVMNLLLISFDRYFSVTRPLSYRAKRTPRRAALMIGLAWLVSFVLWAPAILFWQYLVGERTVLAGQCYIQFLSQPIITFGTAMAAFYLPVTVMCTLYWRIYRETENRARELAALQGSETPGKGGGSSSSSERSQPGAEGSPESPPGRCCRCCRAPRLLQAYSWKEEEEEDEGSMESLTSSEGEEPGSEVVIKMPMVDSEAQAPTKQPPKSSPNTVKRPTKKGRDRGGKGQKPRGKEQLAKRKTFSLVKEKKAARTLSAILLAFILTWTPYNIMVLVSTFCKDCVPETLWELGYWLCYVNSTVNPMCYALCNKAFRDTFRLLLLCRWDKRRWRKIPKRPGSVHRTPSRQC
NADH enzymes: inhibition of NAD/NADH coupling enzymes, library profiling | IC50, µM (highest dose often 10 µM) | hit rate 0.02% among 65,000 | coupled PK/LDH NADH assays, four targets | AID 774;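 active = single-dose screening hits from any of four coupled enzyme assays that gave an IC50 when retested across doses; inconclusive = no clear call, values can overlap the other calls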;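 also: the DPM-DC format reads NADH fluorescence rather than 340 nm absorbance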
Autofluor 339: intrinsic fluorescence of library compounds, ex339/em460 – biochemical, MLSMR library, data from DPM-DC assay, artefact control, profiling panel | compound autofluorescence, ex339/em460 nm, NADH buffer; stronger effect = higher value; 1 = no-compound wells, NADH background | fluorescence fold increase at 10 µM | hit rate 5.5% among 65,000;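 active = at 10 µM, mean starting fluorescence two-fold or more over control wells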;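 also: signal is the first read of a kinetic run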
M1 ag: M1 muscarinic receptor agonism; CHO-M1 cells, Fluo-4 calcium fluorescence, agonist mode; stronger effect = higher value; B-score at 10 µM; hit rate 3% among 64,000;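 active = fluorescence rise, raw or as B-score row- and column-corrected plate score, outside the 99.7% band of its plate's samples, either direction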
A340 absorber: absorbance at 340 nm; 65,000 tested, under 10 active; fold change at 10 µM; compound absorbance at 340 nm, fold over control;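 active = at 10 µM dose, initial 340 nm absorbance at least 2 fold that of control wells; inactive = change under 2 fold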;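 also: initial absorbance extrapolated from kinetic A340 decline of NADH oxidation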
M1 agonist conf: rat M1 muscarinic agonism, confirmation. shares compounds with M1 ag. CHO-M1 cells, Fluo-4 calcium fluorescence, agonist mode; actives lie on both sides. fluorescence change (max-min) at 10 µM. hit rate 19% among 1,700;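 active = fluorescence change differs from the solvent-only DMSO control mean at a set confidence level in both duplicate runs; inconclusive = differs from solvent-only control mean in just one of two runs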;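 also: an EC20 dose of acetylcholine follows compound addition during the same imaging run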
M4 agonist ctr: counter-screen for M1 agonists: activity at rat M4 receptor. shares compounds with M1 ag. CHO M4/Gqi5 cells, Fluo-4 calcium fluorescence, agonist mode; actives lie on both sides. fluorescence change (max-min) at 10 µM. hit rate 9% among 1,700;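 active = fluorescence change differing from the plate's solvent-only control wells at 99.7% confidence in both duplicates, whether higher or lower; inconclusive = differs from solvent controls in only one of two duplicates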
Each line names hits and unclear results; the compound was inactive in the other large screens (follow-up assays come after a bar, where shown).

O=C(O)CCC(=O)Nc1ccc2c(c1)oc1ccccc12	none
O=C(CSCC(=O)N1CCCCC1)Nc1nc(-c2ccc(Cl)s2)cs1	M1 ag 4.8 | M1 agonist conf inconclusive | M4 agonist ctr inactive
CCC(=O)c1ccc(OCC(O)Cn2c(C)nc3ccccc32)cc1 (configuration not stated)	M1 ag 6.8 (no result: Htt clearance) | M1 agonist conf -34 | M4 agonist ctr inactive
COc1ccc(OC)c(N/C(C)=C/C(=O)c2ccc(C)o2)c1	M1 ag 5.9 | M1 agonist conf inconclusive | M4 agonist ctr inactive
CCOC(=O)C1CCCN(CCC(=O)Nc2ccc(F)c(F)c2)C1 (configuration not stated)	M1 ag 5.8 (no result: Htt clearance) | M1 agonist conf inactive | M4 agonist ctr inactive
COCC(C)NC(=O)NC1(C(F)(F)F)Oc2ccc(Cl)cc2O1 (configuration not stated)	M1 ag 6.4 | M1 agonist conf inconclusive | M4 agonist ctr inactive
CC(C)OCCCn1c(=NC(=O)c2ccncc2)c(C#N)cc2c(=O)n3ccccc3nc21	Autofluor 339 3.6, M1 ag 25 (no result: Htt clearance) | M1 agonist conf 219 | M4 agonist ctr inconclusive
COC(=O)C1=C(C)N(C)C(C)=C(C(=O)OC)C1c1ccncc1	none
COc1ccc2nc(N3CCC(C)CC3)c(C#N)cc2c1	M1 ag 4 (no result: Htt clearance) | M1 agonist conf inactive | M4 agonist ctr inconclusive
O=C(NCc1ccco1)c1sc(=S)n2c1[nH]c(=O)c1ccccc12	M1 ag 12 | M1 agonist conf inactive | M4 agonist ctr inactive
O=C(NCc1ccc2c(c1)OCO2)C1CCN(c2ccc(S(=O)(=O)N3CCCC3)cc2)CC1	M1 ag 2.6 (no result: Htt clearance) | M1 agonist conf inactive | M4 agonist ctr inactive
C=CCn1nnc2sc3c(c2c1=O)CCC(C)C3 (configuration not stated)	none (no result: Htt clearance, M1 antag, M1 ag)
O=c1c2ccccc2nc(N2CCN(c3ccccc3)CC2)n1Cc1ccccc1	none (no result: Htt clearance)
Cc1ccccc1Nc1nc(N)nc(CSc2nc3ccccc3c(=O)n2CCCO)n1	M1 ag 4.1 (no result: Htt clearance) | M1 agonist conf inconclusive | M4 agonist ctr inactive
O=C(Nc1ccccn1)c1cccc(S(=O)(=O)N2CCOCC2)c1	none (no result: Htt clearance)
COc1cc2cc(C)c(SCC(=O)N3CCOCC3)nc2cc1OC	none
CCN(C(=O)c1cnc(N2CCN(c3ncccn3)CC2)c2ccccc12)c1cccc(Cl)c1	M1 ag 3.3 (no result: Htt clearance) | M1 agonist conf inactive | M4 agonist ctr inconclusive
CC(C)NC(=O)c1cnc(N2CCN(c3ccccn3)CC2)c2ccccc12	M1 ag 5.8 (no result: Htt clearance) | M1 agonist conf inactive | M4 agonist ctr inactive
CC1CCCC(C)N1CCNC(=O)CCn1nc(-c2ccccc2)ccc1=O (configuration not stated)	none (no result: Htt clearance)
Cc1ccc(S(=O)(=O)c2cc3c(=O)n4ccccc4nc3n(Cc3ccco3)c2=N)cc1C	Autofluor 339 3.5, M1 ag 5.9 | M1 agonist conf inactive | M4 agonist ctr inactive
CC(C)OC(=O)CC(=O)CSc1nc2c(cc1C#N)CCCCCC2	none (no result: M1 antag, NADH enzymes, Autofluor 339, M1 ag, A340 absorber)
COc1ccc(-c2cc(=O)c3ccccc3n2C)cc1	none (no result: M1 antag, NADH enzymes, Autofluor 339, M1 ag, A340 absorber)
Cc1c(-c2ccccc2)sc(N)c1C(=O)N1CCOCC1	none
CC(C)C(OC(=O)c1ccco1)C(=O)NC1CCCCC1 (configuration not stated)	M1 ag 2.2 | M1 agonist conf inactive | M4 agonist ctr inactive
CN(C)c1ccc(/C=C/c2cc[n+]([O-])cc2)cc1	M1 ag 247 | M1 agonist conf 876 | M4 agonist ctr 895
Cc1ccc(Cl)cc1NC(=O)CC(O)(C(F)(F)F)C(F)(F)F	M1 antag -2.5, M1 ag 11 (no result: Htt clearance) | M1 agonist conf inactive | M4 agonist ctr inactive
CCN1CCN(c2ncnc3c2cnn3-c2ccccc2)CC1	none
O=C(Nc1ccc2c(c1)OCCO2)c1ccc(Br)c(S(=O)(=O)N2CCOCC2)c1	M1 ag 11 (no result: Htt clearance) | M1 agonist conf inconclusive | M4 agonist ctr inactive
Cn1nnnc1SCc1csc(Nc2ccccc2)n1	none (no result: Htt clearance)
CCN(CC)C(=O)CSc1nc2ccc(NC(=O)CSc3nccn3C)cc2s1	none (no result: Htt clearance)
CCCc1cc(NCCCN2CCOCC2)n2c(nc3ccccc32)c1C#N	none (no result: M1 antag, NADH enzymes, Autofluor 339, M1 ag, A340 absorber)
CCCC(=O)N1CCN(c2ccc(NC(=O)c3cc4ccccc4o3)cc2Cl)CC1	M1 ag 6.9 (no result: Htt clearance) | M1 agonist conf inactive | M4 agonist ctr inactive
Cc1c(OC(=O)CNC(=O)OC(C)(C)C)ccc2c3c(c(=O)oc12)CCC3	Autofluor 339 3.9, M1 ag 2.4 (no result: Htt clearance) | M1 agonist conf inactive | M4 agonist ctr inactive
COc1ccccc1NC(=O)N(CCN1CCCC1)Cc1cc2cc(C)ccc2[nH]c1=O	none (no result: M1 antag, NADH enzymes, Autofluor 339, M1 ag, A340 absorber)
COc1ccccc1N1CCN(c2ncnc3nc[nH]c23)CC1	M1 ag 3 (no result: Htt clearance) | M1 agonist conf inconclusive | M4 agonist ctr inactive
COc1ccc(Cn2c(C)nc3c(c2=O)c2nc4ccccc4nc2n3Cc2ccco2)cc1	none (no result: Htt clearance)
CCOC(=O)c1ccc2nc(NC(NC(C)=O)(C(=O)OC)C(F)(F)F)sc2c1 (configuration not stated)	none (no result: Htt clearance)
CC(=O)C(Sc1ccc2nnc(-c3ccc(F)cc3)n2n1)C(C)=O	none
Cc1ccnc(SCC(=O)Nc2sc3c(c2C#N)CCCC3)n1	M1 ag 3.4 (no result: Htt clearance) | M1 agonist conf inactive | M4 agonist ctr inconclusive
Cc1c(Cl)cccc1N1C(=O)CC(N(O)c2ccccc2)C1=O (configuration not stated)	none
COc1cccc(N2CCN(Cc3nc(N)nc(Nc4ccccc4)n3)CC2)c1	M1 ag 6.3 | M1 agonist conf inactive | M4 agonist ctr inactive
COc1cc(C2C(C(=O)c3ccco3)=C(O)C(=O)N2CCc2ccccc2)ccc1O (configuration not stated)	M1 ag 88.9 (no result: Htt clearance) | M1 agonist conf inactive | M4 agonist ctr inactive
Nc1ccc(CN2CCN(c3ccc4ccccc4n3)CC2)cc1	none (no result: Htt clearance)
Cc1cc(C)cc(OCCCCCNCCO)c1	none (no result: Htt clearance, M1 antag, M1 ag)
COc1ccc(OC)c(C(=O)COC(=O)CNC(=O)C2CCCCC2)c1	none (no result: Htt clearance)
Cn1c(=O)c(C(=O)CSc2nncs2)c(N)n(Cc2ccccc2)c1=O	none
CCc1nnc2c3cnn(-c4ccc(C)c(C)c4)c3ncn12	none (no result: Htt clearance, NADH enzymes, Autofluor 339, A340 absorber)
CCOC(=O)c1ccc(NC(=O)c2cccc(S(=O)(=O)N3CCOCC3)c2)cc1	M1 antag -2.9, M1 ag 10 | M1 agonist conf inactive | M4 agonist ctr inconclusive
